# Giardia FBPA inh: Giardia lamblia aldolase inhibition; A8B2U2; purified Giardia FBPA; Potency, µM (top dose mostly 59.6 µM), without a hit: at the highest dose activity, negative = inhibition, most hits filed as inhibitors; hit rate 0.71% among 290,000; note: potency is the fitted concentration of half-maximal effect; % is set by controls: 0 for no effect and ±100 for the full control effect; nearly all actives have a fitted effect of over 55% in size
#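 40 nM FBPA preincubated 10 min at RT with compound (up to 57.5 uM final), then substrate plus GAPDH/TPI/NAD/arsenate coupling and diaphorase/resazurin added. Fluorescence read after 20 min at RT, 525/598 nm.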
# CHX counter: counter-screen for Shiga toxin inhibitors: cycloheximide protein synthesis inhibition | cell reporter, cycloheximide protein synthesis inhibition counterscreen | max response, % | hit rate 12% among 300,000; in the data active = max response mostly above about 13%, no sharp cut-off; inactive = mostly below about 14%; note: read at 38.3 µM for the half of the compounds with a filed dose; 0% is about no effect
# Tb PYK inh: blocks Trypanosoma brucei pyruvate kinase. Potency, µM (doses to about 76.8 µM), without a hit: at the top dose activity, negative = inhibition, most hits filed as inhibitors. TbPYK enzyme, Kinase-Glo Plus ATP luminescence, 45 min. hit rate 0.12% among 410,000. Q57TT1; note: potency is the fitted concentration of half-maximal effect; % is set by controls: 0 for no effect and ±100 for the full control effect; nearly all actives have a fitted effect of over 50% in size
#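 Screened from lowest to highest concentration, compounds were pinned into TbPYK/substrate mixtures, and ADP (130 uM final) was added. Plates sat at room temperature for 45 min prior to Kinase-Glo Plus detection by luminescence.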
# LmPK inh: blocks Leishmania mexicana pyruvate kinase activity | Q27686 | purified LmPK, Kinase-Glo ATP luminescence, 1 h | Potency, µM (series often up to 57.5 µM), for inactives: at the highest dose activity change, negative = inhibition, usual class: inhibitors | hit rate 0.37% among 290,000 | AID 1721; note: potency is the fitted concentration of half-maximal effect; % is set by controls: 0 for no effect and ±100 for the full control effect
# Target sequence (Q27686 whole entry, looked up): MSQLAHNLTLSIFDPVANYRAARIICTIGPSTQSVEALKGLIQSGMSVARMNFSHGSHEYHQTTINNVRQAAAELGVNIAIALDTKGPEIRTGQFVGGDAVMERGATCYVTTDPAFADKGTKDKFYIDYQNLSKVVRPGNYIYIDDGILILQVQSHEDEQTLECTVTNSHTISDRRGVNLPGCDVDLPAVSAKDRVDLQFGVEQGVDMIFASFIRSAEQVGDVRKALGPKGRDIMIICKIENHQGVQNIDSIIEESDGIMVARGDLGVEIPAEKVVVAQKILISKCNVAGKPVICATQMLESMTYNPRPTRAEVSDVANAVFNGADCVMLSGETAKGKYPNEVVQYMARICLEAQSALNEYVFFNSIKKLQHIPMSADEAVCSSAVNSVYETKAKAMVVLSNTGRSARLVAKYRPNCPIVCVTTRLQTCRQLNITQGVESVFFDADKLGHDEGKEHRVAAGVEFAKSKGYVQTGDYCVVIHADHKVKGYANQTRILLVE
#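 In 50 mM imidazole pH 7.2 with 7 mM MgCl2, LmPK (0.1 nM) turned over PEP (0.5 mM) and ADP (0.1 mM) for 1 h at room temperature. Luciferase read-out of ATP.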
# Shiga inhibitor: inhibitors of Shiga toxin in Vero cells; Vero cells, Shiga toxin protein synthesis inhibition reporter; hit rate 9.2% among 290,000; inhibition, % at 38.7 µM; in the data active = inhibition mostly above about 28%, no sharp cut-off; inactive = mostly below about 43%; note: 0% is about no effect
# Sm TGR block: inhibitors of Schistosoma mansoni thioredoxin glutathione reductase. Q962Y6. purified TGR, DTNB reduction, TNB absorbance 405 nm. Potency, µM (top dose mostly 114 µM), for inactives: at the top dose activity change, negative = inhibition, actives largely listed as inhibitors. hit rate 3% among 360,000. AID 485364; note: potency is the fitted concentration of half-maximal effect; % is set by controls: 0 for no effect and ±100 for the full control effect; nearly all actives have a fitted effect of over 60% in size
#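 Kinetic colorimetric format: TGR-catalysed, NADPH-driven DTNB reduction monitored via TNB absorbance. Enzyme dispensed at 20 nM; compound exposure 15 min at room temperature before reaction start.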
# The depositor's hits bear a star; u = inconclusive; x = not tested or not shown; + = active, no number; [ ] = remark or other dose. This is one part of a sample in which hits are shown more often than they occur. Unless noted, calls come from the whole dose curve; as a rule, active = well fitted curve in the direction sought with a large enough effect; inconclusive = small, poorly fitted or top-dose-only effect, or another doubt; inactive = no such curve, though single readings can be large; an effect the other way counts as inactive or inconclusive.
SMILES,Giardia FBPA inh,CHX counter,Tb PYK inh,LmPK inh,Shiga inhibitor,Sm TGR block
O=[N+]([O-])c1cc(C(F)(F)F)ccc1Sc1nccn1Cc1ccccc1,-12.1%,1.4,3.9%,-1.5%,-12.0,-9.0%
O=C(Nc1cccs1)Nc1cc(C(F)(F)F)ccc1Cl,x,x,-5.1%,x,x,-3.8%
CCCCOC1CC(c2ccc(OCc3ccc(OC)cc3)c(OC)c2)N(C)O1 (stereo not drawn),0.8%,24.0*,-1.4%,-1.6%,85.0*,-1.7%
CCOC(=O)CSc1nc2ccc(C)cc2cc1C#N,-1.2%,58.9*,3.5%,5.5%,80.2*,-13.6%
Cc1cccc(N=Nc2cn[nH]c2-c2ccco2)c1,-0.1%,53.8*,-2.6%,-4.1%,99.7*,0.9%
O=C(c1ccc2oc(CCc3ccccc3)nc2c1)N1CC[C@H](O)C1,x,38.2*,0.4%,5.4%,85.3*,-0.2%
O=C(NC(=O)c1ccccc1)Nc1ccccc1,0.3%,41.9*,-2.6%,-14.5%,51.0*,18.1%
C(=N\Nc1nc2ccccc2[nH]1)/c1ccc2c(c1)OCO2,-0.6%,35.2*,-12.4%,1.8%,87.5*,4.3%
O=C(Nc1ccc2c(c1)CCC2)c1ccc(Br)o1,-20.8%,44.5*,-3.5%,-29.4%,76.0*,-23.0%
CCCOc1ccc(N2C(=O)CC(N(CCc3ccccc3)C(=O)c3ccccc3)C2=O)cc1 (stereo not drawn),-3.6%,21.3*,-0.5%,0.0%,14.5,x
CC[C@H](C)[C@H](NC(=O)[C@H](CCC(=O)O)NC(=O)CNC(=O)[C@H](CCCCN)NC(=O)[C@H](CCC(=O)O)NC(=O)[C@H](CCSC)NC(=O)[C@H](CCSC)NC(=O)[C@H](CCSC)NC(=O)[C@H](CCC(=O)O)NC(=O)CNC(=O)[C@H](CO)NC(=O)[C@H](CO)NC(=O)[C@H](CO)NC(=O)[C@@H](N)CC(N)=O)C(=O)N[C@@H](CCCCN)C(=O)O,3.2%,1.2,x,x,-5.8,x
Nc1cccnc1Oc1ccc(F)cc1F,-0.2%,1.1,2.6%,2.7%,-2.7,11.1%
Oc1cc(O)cc(/C=C/c2ccc(O)c(O)c2)c1,u,-6.8,u,x,-5.9,22.4µM*
CCN(CCN1CCCC1)C(=O)c1cc(COc2ccccc2SC)on1,x,11.4,-7.3%,2.3%,-4.9,-14.6%
O=C(CSc1nnnn1-c1ccc(Cl)cc1)NC(=O)Nc1ccc2c(c1)OCCO2,4.8%,28.6*,-5.8%,-0.1%,71.5*,-6.7%
CCc1ccccc1NC(=O)Nc1cccc(F)c1,-8.1%,15.2,5.9%,-12.6%,22.6,x
O=c1cc(-c2ccsc2)oc2cc(-c3ccc4c(c3)OCO4)ccc12,x,x,-5.0%,x,x,x
COc1ccc(CCNC(=O)C2CC(c3cccc([N+](=O)[O-])c3)=NO2)cc1 (stereo not drawn),9.7%,47.4*,-3.8%,-7.7%,160.5*,-4.1%
O=C(NC1=NCCS1)c1ccc(Cl)cc1,-9.2%,57.9*,-1.3%,0.8%,93.1*,-19.6%
COc1cc(C(=O)Nc2ccc3c(c2)OCCO3)ccc1OC(C)C,5.1%,44.3*,-0.9%,-6.6%,+,-7.0%
c1ccc(-c2ccc3ccccc3n2)cc1,x,x,-3.0%,x,x,x
Cc1ccc(NS(=O)(=O)c2ccc3c(c2)[C@H]2C=CC[C@H]2[C@@H](c2ccc(F)cc2)N3)cc1C,x,x,-5.6%,x,x,u
COC(=O)c1cc2c(cc1N)OCCO2,u,25.4*,0.9%,-15.9%,25.8,-8.3%
CCCc1cc(C(=O)NC(C)C2CCCO2)cs1 (stereo not drawn),x,40.4*,-6.4%,-1.6%,71.4*,-33.3%
Cc1ccc(NC(=O)c2ccc(OC(=S)N3CCOCC3)cc2)cc1,0.8%,20.6,0.9%,0.0%,31.8,2.7%
SMILES,Giardia FBPA inh,CHX counter,Tb PYK inh,LmPK inh,Shiga inhibitor,Sm TGR block
CC(C)(C)c1nnc(NC(=O)NS(=O)(=O)c2ccccc2)s1,-0.1%,23.1*,4.1%,-0.6%,28.8,-1.6%
C[C@@H](CO)NC(=O)c1nc[nH]c1C(=O)N[C@H](C)c1ccccc1,x,x,7.6%,x,x,x
COc1ccc(-c2cc(C(F)(F)F)n3ncc(-c4ccccc4)c3n2)cc1,x,x,9.0%,x,x,5.3%
Cc1n[nH]c(C)c1N=Nc1ccc(Br)cc1,-0.7%,27.0*,0.2%,-2.1%,51.4,-1.8%
COc1ccc(NC(=S)Nc2cnc3ccccc3c2)c(OC)c1,-5.2%,14.5,-0.2%,0.5%,-4.3,39.8µM*
CCOc1ccc(C2c3c(-c4ccc(C)cc4)n[nH]c3C(=O)N2c2ccc(Cl)cc2)cc1 (stereo not drawn),x,x,3.9%,x,x,2.9%
CCOC(=O)c1c(C)[nH]c(C(=O)CN2C(=O)NC3(CCCC3)C2=O)c1C,4.7%,28.7*,0.0%,0.2%,52.1*,3.8%
